About 83,000 compounds went through this panel and 20% of them were active in at least one assay; those are over-represented in the sample as a whole.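 A percent growth of 40 corresponds to 60% growth inhibition; 0 means no net growth; -100 means all cells died. Active threshold: below 10.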 Activity calls are given as the source filed them.
Columns and labels:
Assay in all cases: NCI-60 one-dose screen, 48 h (100 = growth as untreated, 0 = no growth, -100 = all killed)
Conditions in all cases: 10 µM unless noted
[1] = tested on: T-47D breast
[2] = tested on: BT-549 breast
[3] = tested on: MDA-MB-435 melanoma
[4] = tested on: SW-620 colon
[5] = tested on: MCF7 breast
[6] = tested on: HCT-116 colon
[7] = tested on: HCC-2998 colon
[8] = tested on: KM12 colon

Measured: growth

O=P(O)(O)OCC1OC(n2cnc3c(NCc4ccco4)ncnc32)C(O)C1O (stereo not given)
inactive: [1] 42.5% | [3] 16.2% | [4] 14.8% | [8] 44.1%
active: [2] -12.3% | [5] 0.586% | [6] -31.1% | [7] 0.214%

CCn1cc(CNc2ccc(C(=O)Nc3cc4cc(OC)c(OC)cc4c(C)n3)cc2)cn1
active: [1] -3.23%
inactive: [2] 24.6% | [3] 10.5% | [4] 75.3% | [5] 46.6% | [6] 46.8% | [7] 87.8% | [8] 33.3%

O=C1/C(=C/c2ccccc2F)CN(C(=O)C(Cl)Cl)C/C1=C\c1ccccc1F
active: [1] -7.38% | [2] -46.5% | [3] -56.8% | [4] -76.9% | [5] -49% | [6] -90.3% | [7] -76.9% | [8] -51.7%

CC(C)CCN(CCC(C)C)CC(O)c1cc2c(c3ccccc13)CCCC2 (stereo not given)
inactive: [1] 59% | [2] 103% | [3] 98.4% | [4] 59% | [5] 78.5% | [6] 50.5% | [7] 30.1% | [8] 64.6%

CC1(C)CC[C@]2(CO)CC[C@]3(C)[C@H](CC[C@@H]4[C@@]5(C)CCCNC(C)(C)[C@@H]5CC[C@]43C)[C@H]2[C@H]1O
inactive: [1] 88.8% | [2] 89.3% | [3] 82.7% | [4] 54.2% | [5] 55.2% | [6] 50.2% | [7] 38.2% | [8] 77.9%

C#COc1cccc(Nc2ncnc3cc(NC(=O)[C@@H](C)Cl)ccc23)c1
active: [1] -1.06% [6.25 µM] | [3] -58.4% [6.25 µM] | [6] 9.6% [6.25 µM]
inactive: [2] 22.2% [6.25 µM] | [4] 20.4% [6.25 µM] | [5] 11.6% [6.25 µM] | [7] 15.2% [6.25 µM] | [8] 14.8% [6.25 µM]

CN(C)CCCC1(c2ccc(F)cc2)OCc2cc(-c3ccc4cc[nH]c4c3)ccc21 (stereo not given)
inactive: [1] 75.8% | [2] 87.7% | [3] 14.7% | [4] 17.2%
active: [5] -4.23% | [6] -12.2% | [7] -61.6% | [8] 0.464%

O=C1/C(=C/c2ccc(O)c(O)c2)COc2ccc(-c3ccccc3)cc21
active: [3] -6.77% | [4] -38.3% | [7] -23%
inactive: [1] 15.4% | [2] 31.7% | [5] 16% | [6] 12.7% | [8] 19.6%

Cc1ccc(S(=O)(=O)N2CCC(=O)c3ccccc32)cc1
inactive: [1] 78.7% | [2] 65.6% | [4] 44.7% | [5] 40.5% | [6] 59.4% | [7] 83.8% | [8] 33.5%
active: [3] 6.12%

CC1(C)NCCC[C@]2(C)[C@H]3CC[C@H]4[C@H]5[C@H](C(=O)/C=C/c6cccnc6)CCC[C@]5(CO)CC[C@@]4(C)[C@]3(C)CC[C@@H]12
active: [4] 7.51%
inactive: [1] 81.3% | [2] 88.2% | [3] 70.8% | [5] 22.1% | [6] 37.2% | [7] 19.7% | [8] 39.8%

C=C1C(=O)O[C@H]2[C@H]1CC/C(COC(=O)/C=C\C(=O)NCc1ccc(Cn3c(=O)sn(CCCl)c3=O)cc1)=C\CC[C@@]1(C)O[C@@H]21
inactive: [1] 84.7% | [2] 85.5% | [3] 65.8% | [4] 31.2% | [5] 61.8% | [6] 68.7% | [7] 117% | [8] 97.1%

CC(=O)Oc1ccc(OC(C)=O)c2ccccc12
inactive: [2] 96.8% | [3] 95.8% | [4] 109% | [5] 57.3% | [6] 51.6% | [7] 103% | [8] 100%
active: [1] -49.6%

Nc1nc(N)c2c(n1)NC(c1cccc(Nc3ccnc4cc(C(F)(F)F)ccc34)c1)CC(c1ccc(Br)cc1)=N2 (stereo not given)
active: [3] -25.8%
inactive: [1] 68.9% | [2] 114% | [4] 31.1% | [5] 17.3% | [6] 16.2% | [7] 55.1% | [8] 28.3%

O=C1/C(=C/c2ccc(F)cc2)CN(C(=O)C(Cl)Cl)C/C1=C\c1ccc(F)cc1
active: [1] -22.4% | [2] -80.1% | [3] -93.7% | [4] -73.1% | [5] -60.9% | [6] -92.8% | [7] -89.3% | [8] -66.3%

O=C(CI)NC(=O)NC(=O)NCc1ccccc1
inactive: [1] 18.8% | [2] 37.2% | [3] 21% | [4] 25.2% | [5] 12% | [6] 13.3% | [7] 95.3% | [8] 88.6%

COc1ccc(C(=S)N2CCN(c3ccc(Cl)cc3)CC2)cc1
inactive: [1] 88.1% | [2] 95.4% | [3] 120% | [4] 106% | [5] 94% | [6] 96% | [7] 105% | [8] 101%

O=c1c2c3c(sc2n2c(-c4cc(-c5ccccc5)no4)nnc2n1Cc1ccccc1)CCCC3
inactive: [1] 53.3% | [2] 91.9% | [3] 106% | [4] 106% | [5] 97.1% | [6] 81.6% | [7] 101% | [8] 95.5%

COc1cc(-c2nc3cc(Cl)c(Cl)cc3[nH]2)ccc1OCC(=O)N=Nc1c(O)[nH]c2ccc(Cl)cc12
inactive: [2] 12%
active: [1] -4.31% | [3] -57.7% | [4] -14.2% | [5] 1.63% | [6] -16.2% | [7] -39.2% | [8] 9.24%

COc1ccc(CCN(CC(=O)N(CC(N)=O)C2CCC[C@@H]2OCc2ccccc2)C(=O)CN(C(=O)CN(CCc2ccc(Cl)cc2)C(=O)CN(C(=O)CN(C)Cc2ccccc2F)[C@H](C)C2CCCCC2)[C@H](C)C2CCCCC2)cc1OC (stereo not given in full)
inactive: [1] 27% | [2] 47.3% | [3] 26% | [4] 53.2% | [5] 14.1% | [6] 22.4% | [8] 20.2%
active: [7] 0.406%

Cc1ccccc1Nc1cc(O)c2c(=O)cc(-c3ccccc3)oc2c1
active: [3] 1.9%
inactive: [1] 36.5% | [2] 47.1% | [4] 21% | [5] 15.5% | [6] 15.2% | [7] 76.7% | [8] 36.4%

CCN1CCN(CC(=O)Nc2ccc(-c3cn4c(n3)sc3cc(Oc5ccnc(C(=O)NC)c5)ccc34)cc2)CC1
inactive: [1] 32.8% | [2] 57.2% | [3] 10.1% | [5] 80.2% | [7] 117% | [8] 75.6%
active: [4] 8.44% | [6] 1.48%

CN1C(=O)/C(=C2\SC(=Nc3ccccc3)N(Nc3ccccc3)C2=O)c2ccccc21
inactive: [1] 82.2% | [2] 109% | [3] 106% | [4] 98.3% | [5] 86.2% | [6] 104% | [7] 113% | [8] 103%

CCN1C(=O)N(CC)C2C1NN=c1s/c(=C3\C(=O)N(CC(C)C)c4ccccc43)c(=O)n12 (stereo not given)
active: [3] -16.4%
inactive: [1] 73.8% | [2] 17.5% | [4] 33.9% | [5] 15.1% | [6] 11.9% | [7] 13.8% | [8] 20.9%

Cc1c2ccncc2c(C)c2c1c1cc(CO)ccc1n2C
active: [1] -17.1% | [3] 6.7% | [4] 1.67% | [5] 4.26% | [6] -22.5% | [8] 9.22%
inactive: [2] 10.7% | [7] 15.5%

Cc1ccc(-c2nc(N3CCNCC3)c3oc(-c4ccc(C)cc4)nc3n2)cc1
inactive: [1] 37.3% | [2] 83.4% | [7] 65.5%
active: [3] -77.1% | [4] -69.3% | [5] -73.1% | [6] -39.4% | [8] -81.9%

Cc1ccc(S(=O)(=O)c2nc(-c3ccccc3)oc2Sc2nc3ccccc3s2)cc1
inactive: [1] 62.7% | [2] 17.6% | [3] 54.7% | [4] 54.7% | [5] 58% | [7] 107% | [8] 97.2%
active: [6] -1.16%

O=C(NNC(=O)c1nc2cc(F)ccc2n2cccc12)c1cnccn1
inactive: [1] 38.5% | [2] 66% | [3] 36.2% | [4] 26.4% | [5] 34.8% | [6] 32.4% | [7] 50.7% | [8] 28%

CN1CCN(C(=O)C(C)(C)c2ccc(C(=O)Nc3cn4cc(-c5ccncc5)ccc4n3)cc2)CC1
active: [1] 3.75% | [2] 7.86% | [5] -0.0814% | [6] 5.31% | [8] 7.82%
inactive: [3] 14.2% | [4] 11.1% | [7] 13.9%

O=c1cc(-c2ccccc2)[nH]c2ncc(-c3ccc(F)cc3)n12
inactive: [1] 74.3% | [2] 64.1% | [4] 40.3% | [5] 57.8% | [6] 51.3% | [7] 75.6% | [8] 44.4%
active: [3] -12%

COC(=O)C(Cc1ccccc1)NC(=O)c1ccc(NC(=O)c2[nH]c(C)c(Cl)c2Cl)c(OC(C)C)c1 (stereo not given)
inactive: [1] 36.5% | [2] 82.1% | [3] 100% | [4] 42.4% | [5] 32.8% | [7] 80.1% | [8] 39.8%
active: [6] 0.768%
